We go through 90 compounds from PubChem BioAssay AID504326 (The Scripps Research Institute Molecular Screening Center, 2011).

Each structure is given as a SMILES string. Screen size: about 340,000 compounds; about 990 (0.29%) were called active. Cut-off read from the data, not from the text of the source: active = activation above about 18%; inactive = the rest. The list comes from a sample in which actives are over-represented; it also holds similar structures and randomly drawn compounds.

This assay deals with Mu-type opioid receptor (Homo sapiens) + Delta-type opioid receptor (Homo sapiens) (UniProt P35372+P41143). Nature of the assay: agonists of OPRM1-OPRD1 heterodimerization, primary screen, cell-based, luminescence (AID 504326).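 Note: 0% = vehicle-treated cells and 100% = reference agonist.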 As to conditions: cells, at 9.3 µM, active compounds read high.
Chain of Mu-type opioid receptor (Homo sapiens) + Delta-type opioid receptor (Homo sapiens) (P35372 whole entry, looked up): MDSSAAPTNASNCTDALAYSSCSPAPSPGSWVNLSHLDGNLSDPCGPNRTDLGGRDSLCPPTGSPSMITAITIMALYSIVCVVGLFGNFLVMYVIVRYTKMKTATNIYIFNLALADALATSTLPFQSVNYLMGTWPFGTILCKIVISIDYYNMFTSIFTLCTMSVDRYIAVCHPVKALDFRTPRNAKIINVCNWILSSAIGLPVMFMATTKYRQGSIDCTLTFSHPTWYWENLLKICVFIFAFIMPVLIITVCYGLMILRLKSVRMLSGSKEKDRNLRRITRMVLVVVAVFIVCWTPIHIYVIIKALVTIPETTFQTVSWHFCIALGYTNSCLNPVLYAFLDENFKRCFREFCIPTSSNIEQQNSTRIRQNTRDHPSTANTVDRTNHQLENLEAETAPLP
Chain of Mu-type opioid receptor (Homo sapiens) + Delta-type opioid receptor (Homo sapiens) (P41143 whole entry, looked up): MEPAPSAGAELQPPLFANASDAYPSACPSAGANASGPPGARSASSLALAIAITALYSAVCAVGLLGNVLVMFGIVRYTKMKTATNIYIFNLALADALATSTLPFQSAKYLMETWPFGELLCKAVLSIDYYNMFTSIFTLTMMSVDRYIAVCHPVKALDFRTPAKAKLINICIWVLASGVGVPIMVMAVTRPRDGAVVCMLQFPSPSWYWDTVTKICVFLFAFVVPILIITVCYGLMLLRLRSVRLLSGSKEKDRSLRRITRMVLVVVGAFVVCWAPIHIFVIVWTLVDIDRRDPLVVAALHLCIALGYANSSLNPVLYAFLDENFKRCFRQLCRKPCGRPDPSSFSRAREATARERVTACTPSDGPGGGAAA
For `CCC(C)(C)C1CCC(=NNC(=O)c2ccc(Br)o2)CC1` (stereo not given), the activation was -0.98% (inactive).
The value for `C=CCOc1c2ccc(C(=O)N(CC)c3ccc(OC)cc3)cc2nn1C` was 0.36% (inactive); that for `Cc1ccc(O)c(NC(=S)NC(=O)COc2ccc(Br)cc2)c1` was 22.7% (active); that for `COc1ccc(CCNC(=O)C(Sc2ccccn2)c2ccccc2)cc1OC` (stereo not given) was -2.64% (inactive).
On to `CCc1ccc(NC(=O)CS(=O)CC(=O)N2CCN(c3ccccc3F)CC2)cc1` (stereo not given), for which the activation was -0.39% (inactive).
Take `Cc1ccc(CNC(=O)CC(NC(=O)c2ccccc2)c2ccccc2)cc1` (stereo not given): the activation was 22.7% (active).
Turning to `COC(=O)C1=C(O)/C(=C/c2ccc(OCC(=O)Nc3ccccc3)cc2)N=C1C`, the activation is -3.18% (inactive).
To `O=C(NCc1ccc(Cl)c(Cl)c1)c1cccnc1` belongs 0.81% (inactive); to `Cc1ccc(S(=O)(=O)NC(C)C(=O)Nc2ccccc2C(=O)N2CCCC2)cc1` (stereo not given), 2.72% (inactive); to `C=C(C)COc1ccc(-c2n[nH]c(C)c2-c2ccccc2)c(O)c1`, 20.9% (active).
Regarding `CN(C)CCCN(C(=O)c1ccc(S(=O)(=O)N2CCCCCC2)cc1)c1nc2ccc(Br)cc2s1`, the activation is 1.54% (inactive).
The value for `CCn1nnnc1SCC(=O)Nc1ccc(N(C)C)cc1` was -1.37% (inactive); that for `CC(C)(C)NS(=O)(=O)c1ccc(NC(=O)C2CCCO2)cc1` (stereo not given) was 0.39% (inactive).
Regarding `COCCCNc1nc2c(-c3cccc(C(F)(F)F)c3)nnn2c2ccccc12`, the activation was -0.55% (inactive).
With `COc1ccccc1CNC(=O)c1ccc(Cl)c(S(=O)(=O)N2CCCC2)c1`, the activation was -1.63% (inactive).
For the compound `CN(C)C(CNC(=O)c1cc2ccccc2o1)c1ccccc1` (stereo not given), the activation is 197% (active).
As for `O=C1C=C(NS(=O)(=O)c2ccccc2)C(=O)c2ccccc21`, the activation is 1.48% (inactive).
The value for `COc1ccc(NC(=O)CN(C)C(=O)c2ccc(COc3ccccc3)o2)cc1` was -1.92% (inactive).
Turning to `COc1ccc(C(CNC(=O)c2ccc(S(=O)(=O)Nc3ccccc3F)cc2)N(C)C)cc1` (stereo not given), the activation was -3.41% (inactive).
To `CC(=O)c1ccc(S(=O)(=O)Nc2ccc(C(=O)NCC(c3ccccc3)N(C)C)cc2)cc1` (stereo not given) belongs 0.68% (inactive); to `CN(CC(=O)Nc1ccc(Cl)cc1)C(=O)c1ccc(COc2ccccc2)cc1`, 22.2% (active); to `CCOc1ccc(OCC)c(-c2c(=O)n(OCc3ccc(Cl)cc3)c3ccccc3[n+]2[O-])c1`, -0.14% (inactive).
The value for `C=C(C)COc1ccc(-c2ncncc2-c2ccc(OC)cc2)c(O)c1` was 0.28% (inactive).
Turning to `O=S(=O)(c1ccc(Br)cc1)N1CCC(c2nc3ccccc3[nH]2)CC1`, the activation is 1.07% (inactive).
In the case of `COc1ccccc1C(CNC(=O)c1ccc(C)c(S(=O)(=O)N2CCCCC2)c1)N(C)C` (stereo not given), the activation is 33.2% (active).
Turning to `COc1ccc(/C=C/C(=O)Nc2ccc(C34CC5CC(CC(O)(C5)C3)C4)cc2)cc1OC`, the activation was 3.53% (inactive).
As for `CN1C(CC(=O)Nc2ccc(Br)cc2)c2ccccc2CC1(C)C` (stereo not given), the activation was 77.8% (active).
For `CC(C)(C)C(=O)NC(NC(=S)Nc1ccc(S(N)(=O)=O)cc1)C(Cl)(Cl)Cl` (stereo not given), the activation was 0.71% (inactive).
Turning to `Cc1ccc(C)c(S(=O)(=O)Nc2cccc(-n3cnnn3)c2)c1`, the activation is -2.5% (inactive).
Regarding `CN(C)CCCN(C(=O)c1ccc(S(=O)(=O)N2CCCc3ccccc32)cc1)c1nc2ccc(F)cc2s1`, the activation is 268% (active).
Consider `COc1cc(C(=O)N(Cc2ccc(N(C)C)cc2)C2CCS(=O)(=O)C2)cc(OC)c1OC` (stereo not given), for which the activation is -1.82% (inactive).
The value for `O=C(CNC(=O)c1ccccc1F)c1ccc(Br)cc1` was -3.5% (inactive); that for `CC(C)N(Cc1nnc(-c2ccccc2Br)o1)C(=O)c1cc(Cl)nc2ccccc12` was -1.2% (inactive).
For `CCOc1ccc(NC(=O)C2CC(=O)N=C(N)S2)cc1` (stereo not given), the activation was -2.05% (inactive).
To `COc1ccc2c(CC(=O)NNC(=O)c3ccccc3F)coc2c1` belongs -0.31% (inactive); to `CC(c1cccnc1)N(CCN(C)C)C(=O)Nc1ccc(Cl)c(Cl)c1` (stereo not given), 35.5% (active); to `Cc1ccc2nc(-c3ccncc3)cc(C(=O)Nc3ccc(OC(F)F)cc3)c2c1`, 8.59% (inactive).
Take `Cc1c(C(=O)c2cccc([N+](=O)[O-])c2)c2ccccn2c1CCC#N`: the activation was -2.59% (inactive).
The value for `COc1cc(/C=N/NC(=O)c2ccoc2C)ccc1OCCN1CCCCC1` was -0.79% (inactive); that for `CCc1ccc(NC(=O)COC(=O)c2cccs2)cc1` was 0.52% (inactive).
To `O=C(NCc1ccccc1)c1onc(CSc2ccncc2)c1C(=O)NCc1ccccc1` belongs -1.19% (inactive); to `O=C(CCl)N(Cc1cccc([N+](=O)[O-])c1)c1cccc(Cl)c1`, 31.3% (active).
The value for `Nc1ccc(C(=O)Nc2ccccc2N)cc1` was 2.04% (inactive); that for `Cc1ccc(C)c(N(CC(=O)NCc2ccco2)C(=O)CCC(=O)Nc2ccccn2)c1` was -3.72% (inactive).
As for `O=C(NCc1cn2ccsc2n1)Nc1ccc(Cl)cc1`, the activation was 30.4% (active).
The value for `CC(NC(=O)C(C)(C)C)C(c1cccs1)N1CCN(Cc2ccccc2)CC1` (stereo not given) was -1.34% (inactive); that for `CCN(CC)P(=O)(Nc1ccc(SC(F)F)cc1)c1ccc(N(C)C)cc1NC(=O)c1ccco1` (stereo not given) was -0.5% (inactive).
Take `CC(NC(=O)Nc1ccccc1)C(c1cccs1)N1CCN(c2ccccc2)CC1` (stereo not given): the activation was -1.69% (inactive).
The value for `COCCCNc1nc2c(-c3cccc(C)c3)nnn2c2ccc(Cl)cc12` was 41.8% (active); that for `Cc1cc2c(cc1C)N(Cc1ccccc1)C1=NCCCN12` was -3.79% (inactive); that for `O=C(CSc1nc2ccccc2[nH]1)N/N=C/C=C\c1ccccc1[N+](=O)[O-]` was -1.78% (inactive).
As to `CN(Cc1ccccc1)C(=O)c1ccc(COc2ccccc2)cc1`, the activation was 1.93% (inactive).
Regarding `COc1cc(C(=O)OC(C)C(=O)NCC2CCCCC2)cc(NC(=O)c2ccco2)c1OC` (stereo not given), the activation was 26.7% (active).
To `CC(=O)N1CCN(C(=O)C2(NC(=O)Nc3ccc(C)cc3)CCCCC2)CC1` belongs -2.72% (inactive).
Turning to `CCOc1ccc(NC(=O)CCS(=O)(=O)c2cccc3nsnc23)cc1`, the activation was -1.59% (inactive).
Consider `CCOC(=O)c1c(C)[nH]c2c1-c1ccccc1C(=O)C2=O`, for which the activation was 22.6% (active).
To `COc1cc(/C=N/NC(=O)Cc2ccccc2)cc(OC)c1OC` belongs -1.52% (inactive); to `COCCOC1CCN(C(=O)c2ccc(OC)c(OC3CCN(C(C)C)CC3)c2)CC1`, -3.67% (inactive).
To `COCCN(C(=O)CCC(=O)Nc1nccs1)C(C(=O)NCCC(C)C)c1ccc(F)cc1` (stereo not given) belongs -1.57% (inactive).
For `CCCN1Cc2cccc(C(=O)NCc3ccccc3)c2C1=O`, the activation is -0.19% (inactive).
As for `COCC(=O)Nc1ccc(Br)cc1`, the activation is -3.01% (inactive).
In the case of `CCOC(=O)c1c(NC(=O)CNC2CCCc3ccccc32)sc(C(N)=O)c1C` (stereo not given), the activation was 9.2% (inactive).
The value for `COc1ccc(C(CNCC(=O)Nc2ccccc2F)N(C)C)cc1` (stereo not given) was 149% (active); that for `COCCCNC(=O)Cn1cc(/C=C(\C#N)C(=O)N2CCN(c3ccccc3)CC2)c2ccccc21` was -0.49% (inactive).
As to `COc1ccc2sc(N(CCCN(C)C)C(=O)c3ccc(S(=O)(=O)N(C)C4CCCCC4)cc3)nc2c1`, the activation is -0.93% (inactive).
To `COC(=O)C1=C(C)N(C)C(=S)NC1c1cc(OC)ccc1OC` (stereo not given) belongs 1.16% (inactive); to `CCC(C(=O)OCC(=O)Nc1ccc(C(=O)Nc2ccc(OC)cc2)cc1)c1ccccc1` (stereo not given), 19.4% (active); to `COc1ccc(Cc2nnc(N/N=C/c3ccccc3O)[nH]c2=O)cc1OC`, -0.28% (inactive).
The value for `Cc1ccc(CCN2CC(C(=O)NCCc3ccccc3)CC2=O)cc1` (stereo not given) was -2.88% (inactive); that for `COc1ccc(C(=O)Nc2cc(C)ccc2NC(=O)COc2ccccc2)cc1` was 0.51% (inactive).
For `OCC1(Cc2ccccc2)CCN(Cc2cc3ccccc3o2)CC1`, the activation was 0.65% (inactive).
Consider `O=C(NCc1cn2ccsc2n1)Nc1cccc(Cl)c1`, for which the activation was -4.06% (inactive).
To `O=C(CSc1nnc(CN2CCCC2)n1-c1ccc(F)cc1)c1ccc2c(c1)OCO2` belongs -2.96% (inactive); to `O=C(N[C@@H](Cc1ccccc1)C(=O)OCc1ccccc1)c1nc[nH]c1C(=O)NC1CCNCC1`, -2.25% (inactive).
In the case of `Cc1ccc(S(=O)(=O)NC(C(=O)N2CCOCCOCCOCCOCC2)c2ccccc2)cc1` (stereo not given), the activation was -1.61% (inactive).
To `COC(=O)Cn1nc(-c2ccccc2)c2cc(Cl)ccc21` belongs -1.42% (inactive); to `COC(=O)c1ccc(C23CC4(C2)[C@H](CN(Cc2cccnc2)[C@@H]4c2ccccc2)C3c2ccc(Cl)nc2)cc1` (stereo not given in full), 19.2% (active); to `Cc1ccc(F)cc1S(=O)(=O)Nc1cccc(C(=O)N2CCCC(C(N)=O)C2)c1` (stereo not given), 3.39% (inactive).
As to `CC(=O)NC(NC(=S)Nc1c(C)n(C)n(-c2ccccc2)c1=O)C(Cl)(Cl)Cl` (stereo not given), the activation is -0.74% (inactive).
On to `COc1ccc(CNC(=O)c2cc(C(=O)C3CC3)c[nH]2)cc1`, for which the activation is -1.28% (inactive).
`COc1cccc(/C=N/Nc2ccc(S(=O)(=O)Nc3ccccc3C(=O)O)cc2[N+](=O)[O-])c1O`: the activation was -1.24% (inactive).
For the compound `C/C=C/C=C/C(=O)O`, the activation is -2.37% (inactive).
The value for `COc1ccc(-n2nnnc2-c2nc3ccccc3s2)cc1` was 20.4% (active); that for `COc1cccc(-n2c(SCC(=O)NC3CCCCC3)nc3n[nH]c(C)c3c2=N)c1` was 0.14% (inactive).
To `O=C(NCc1ccccn1)c1cnc2sccn2c1=O` belongs -2.49% (inactive).
The value for `CC(OC(=O)/C=C/c1ccccc1)C(=O)NC1CCCCC1C` (stereo not given) was -0.81% (inactive).
For the compound `O=C1N/C(=C/c2cccs2)C(=O)N1Cc1ccc(F)cc1`, the activation was 18.9% (active).
To `COc1cccc(CC2(CO)CCCN(Cc3nc(-c4cccs4)oc3C)C2)c1` (stereo not given) belongs 0.45% (inactive); to `C=C(C)COc1ccc(-c2nc(N)ncc2-c2ccccc2OC)c(O)c1`, 5.76% (inactive).
On to `Oc1cccc2ccc(/C=C/c3ccc(Br)s3)nc12`, for which the activation is 1.72% (inactive).
